# Hits are enriched below; roughly 2% of the tested compounds scored in any of these assays.
# STK33 inh = blocks human STK33 kinase activity; Q9BYT3; ADP-Glo luminescence, MBP substrate; inhibition, % at 12.5 µM; 27,000 tested, 0.44% active; in the data active = inhibition above about 20%; inconclusive = no clear call, values can overlap the other calls
# ID4 SMM = binds human ID4 protein on microarray | small molecule microarray, Flag-ID4 binding, fluorescence F/B | calls only | 31,000 tested, 1.2% active; call rule not given here;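 also: a binder raises fluorescence above local background on the spot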
# Target sequence (P47928 whole entry, looked up): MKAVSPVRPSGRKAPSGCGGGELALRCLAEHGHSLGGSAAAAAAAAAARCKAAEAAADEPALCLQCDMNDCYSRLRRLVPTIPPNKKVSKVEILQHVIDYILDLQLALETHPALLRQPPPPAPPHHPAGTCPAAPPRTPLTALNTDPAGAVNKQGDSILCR
# mut p53 react = re-activators of the mutant p53 pathway. SW480 PUMA-promoter luciferase, p53 mutant reactivation. activation, % at 9.98 µM. 28,000 tested, 1.5% active; in the data active = activation above about 52%; inconclusive = no clear call, values can overlap the other calls
# An asterisk follows results filed as active; i = inactive; u = inconclusive; x = no result shown; + = active, no number.
SMILES,STK33 inh,ID4 SMM,mut p53 react
CCc1ccc(OCC(=O)Nc2ccccc2C(N)=O)c(Br)c1,-7.3,i,70.8*
CCC(=O)N(C)C[C@@H]1Oc2cc(-c3cccc(OC)c3)ccc2S(=O)(=O)N([C@@H](C)CO)C[C@@H]1C,x,+,4.0
C[C@@H]1CN([C@H](C)CO)C(=O)c2cc(-c3cccnc3)cnc2O[C@H]1CN(C)C,x,i,x
Cc1cc2nc(Sc3c([N+](=O)[O-])nc(C)n3Cc3ccccc3)[nH]c2cc1C,0.0,i,76.5*
C/C=C(/C)C(=O)O[C@H]1CC(C)(C)C[C@H]2C3=CCC4[C@@]5(C)CC[C@H](O[C@@H]6O[C@H](C(=O)O)[C@@H](O[C@@H]7O[C@H](CO)[C@H](O)[C@H](O)[C@H]7O[C@@H]7O[C@H](CO)[C@@H](O)[C@H](O)[C@H]7O)[C@H](O)[C@H]6O[C@@H]6O[C@@H](C)[C@H](O)[C@@H](O)[C@H]6O)C(C)(C)C5CC[C@@]4(C)[C@]3(C)C[C@@H](O)[C@@]12CO (some centres undefined),-9.3,x,x
c1ccc(CC(Cc2nc3ccccc3[nH]2)c2nc3ccccc3[nH]2)cc1 (centres undefined),-0.6,i,1.9
Cc1ccc(-c2nnc(SCc3ccccc3C#N)n2-c2ccccc2)cc1Cl,-1.5,i,83.9*
COc1cccc2cc(C(=O)CC3(O)C(=O)N(Cc4ccccc4)c4ccc(Br)cc43)c(=O)oc12 (centres undefined),2.9,i,-12.0
O=C(COc1ccc(Br)cc1CO)Nc1ccccc1F,-1.2,i,111.7*
CCN(CC(=O)Nc1ccccc1OC)S(=O)(=O)c1ccc(C)cc1,5.9,i,17.1
C=C1[C@@H]2CC[C@H]3[C@]4(C)C[C@H](O)C[C@@H](C(=O)OC)[C@H]4CC[C@]3(C2)[C@H]1O,-1.7,i,x
OC(CSc1nccc(-c2ccc3c(c2)OCCO3)n1)C(F)(F)F (centres undefined),x,i,u
COc1ccc([Si](C)(C)[C@H]2[C@H](CCn3cc(CCO)nn3)O[C@@]3(C(=O)N(Cc4ccc(N5CCC5=O)cc4)c4ccccc43)[C@@H]2C)cc1,18.9,i,x
CCOC(=O)C1=C(C)N(C)C(=O)N(C)C1c1ccccc1 (centres undefined),0.0,x,x
COc1ccccc1NC(=O)CSc1nnc(-c2ccc(Cl)cc2)o1,6.4,i,89.1*
O=c1c(O)c(-c2ccccc2)oc2cc(O)ccc12,32.1*,i,-1.4
O=C(O)C1C2C=CC(O2)C1C(=O)Nc1ccc(S(=O)(=O)N2CCc3ccccc32)cc1 (centres undefined),-2.3,+,-9.4
CS(=O)(=O)N(CC(=O)Nc1ccc(Cl)c(C(F)(F)F)c1)c1cccc(Br)c1,2.7,i,-7.9
C/C=C/c1ccc2c(c1)O[C@H](CN(C)S(=O)(=O)c1ccccc1OC)[C@H](C)CN([C@@H](C)CO)S2(=O)=O,x,+,-8.7
O=C(CSc1nc2ccccc2[nH]1)Nc1ccc2c(c1)oc1ccccc12,1.2,i,-11.2
CCOC(=O)c1cc(NC(=O)CSc2nc3ccccc3c(=O)[nH]2)ccc1Cl,0.5,i,6.1
COc1ccc([N+](=O)[O-])cc1CSc1nnc(-c2ccccc2)n1-c1ccccc1,-0.2,i,-8.2
Cc1nnc(SCC(=O)Nc2ccc(OC(F)(F)F)cc2)s1,-4.4,i,0.5
CS(=O)(=O)N1CCN(c2ccccc2NC(=O)COc2ccc(Cl)cc2)CC1,-1.4,i,1.8
O=C(CCCN1C(=O)c2ccccc2C1=O)Nc1ccc(F)c(Cl)c1,-9.4,i,-0.9
SMILES,STK33 inh,ID4 SMM,mut p53 react
C[C@H]1CN([C@@H](C)CO)S(=O)(=O)c2ccc(-c3ccc(C#N)cc3)cc2O[C@H]1CN(C)C(=O)Nc1cc(F)ccc1F,x,+,-23.6
N#CCCN(CCC#N)C(=O)c1cc(-c2ccccc2)nc2ccccc12,0.1,+,3.6
CCC(=O)N(C)C[C@@H]1Oc2cc(C#CC3CC3)ccc2S(=O)(=O)N([C@@H](C)CO)C[C@H]1C,x,+,0.5
CCC(=O)N1C(CC(=O)Nc2ccc(F)cc2)C(=O)NC2CCCCC21 (centres undefined),-1.4,x,x
CCOc1ccc(NC(=O)CCNC(=O)c2cn(-c3cccc(OC)c3)c(=O)c3ccccc23)cc1,-0.5,x,x
Cc1cc(C)c(NC(=O)CSc2nc(-c3ccccc3)c(-c3ccccc3)[nH]2)c(C)c1,0.4,i,-46.0
C[C@@H]1CCCCO[C@H](CN(C)S(=O)(=O)c2cn(C)cn2)[C@H](C)CN([C@H](C)CO)C(=O)c2cc(NS(C)(=O)=O)ccc2O1,x,+,-0.7
C[C@H](CO)N1C[C@H](C)[C@@H](CN(C)Cc2ccc(Oc3ccccc3)cc2)OCc2cnnn2CCCC1=O,0.1,i,1.4
C[C@H](CO)N1C[C@H](C)[C@@H](CN(C)C(=O)Nc2ccccc2)Oc2ccc(NS(C)(=O)=O)cc2C1=O,x,+,6.7
O=S(=O)(c1ccc(Cl)cc1)N1CCc2ccccc21,2.1,x,x
COc1ccc2nc(Sc3c([N+](=O)[O-])nc(C)n3Cc3ccccc3)[nH]c2c1,0.2,i,u
CN/C(=C/[N+](=O)[O-])NCCSCc1csc(CN(C)C)n1,0.9,+,9.4
O=C(c1ccccc1)N1CC(=O)N(OCc2ccccc2)C1c1cccs1 (centres undefined),x,i,18.9
CCn1c(SCC(=O)Nc2cc3oc4ccccc4c3cc2OC)nnc1-c1cccnc1,2.3,i,11.1
CCOC(=O)c1cnc2c(C(F)(F)F)cccc2c1NCCO,10.0,i,-5.2
CCc1ccc2oc(-c3cc(NC(=O)COc4ccc(OC)cc4)ccc3Cl)nc2c1,1.2,i,13.5
COC(=O)c1ccccc1NC(=O)CSc1nnc(-c2ccc(Cl)cc2)o1,5.0,i,19.7
COC(=O)Nc1sc2c(c1C(=O)NCc1ccco1)CCCC2,2.6,+,-7.3
COc1cc(NC(=O)CN(C)S(=O)(=O)c2ccc3ccccc3c2)c(OC)cc1Cl,2.0,i,14.0
COc1ccc(OCC(=O)Nc2ccccc2C(=O)Nc2ccccc2)cc1,4.5,i,6.2
COc1ccc(OC)c(S(=O)(=O)N2CCC(C(=O)Nc3cccc(F)c3)CC2)c1,8.6,i,-6.3
CCOc1ccc(C(Nc2cccc(C)n2)c2ccc3ccc(C)nc3c2O)cc1 (centres undefined),6.2,i,-7.9
CS(=O)(=O)N(CC(=O)Nc1ccc(F)cc1F)c1ccc(Br)cc1,0.7,i,-8.3
O=C1C(Cc2ccc(-c3nn[nH]n3)cc2)=C(c2ccccc2)S(=O)(=O)c2ccccc21,-3.3,x,x
Nc1cc(=O)[nH]c(S/C=C/c2ccccc2)n1,x,i,9.6
SMILES,STK33 inh,ID4 SMM,mut p53 react
Cc1ccc(NC(=O)COc2ccc3ccccc3c2Br)c([N+](=O)[O-])c1,-3.2,i,64.1*
Cc1nc(SCC(=O)c2ccccc2)c2sc3nc4c(cc3c2n1)COC(C)(C)C4,1.4,i,91.1*
COc1ccccc1NC(=O)N(C)C[C@@H]1OCc2cnnn2CCCC(=O)N([C@@H](C)CO)C[C@H]1C,1.1,+,-2.5
COc1cccc(-c2ccc3c(c2)O[C@H](CN(C)C(C)=O)[C@@H](C)CN([C@@H](C)CO)S3(=O)=O)c1,x,x,-3.0
O=C(CSc1nc2ccc(NC(=O)c3ccccc3F)cc2s1)c1cccc([N+](=O)[O-])c1,-0.3,i,75.7*
COc1ccc(NC(=O)CN2CCN(S(=O)(=O)c3c(C)cc(C)cc3C)CC2)cc1,2.0,i,0.5
CCC(=O)N(Cc1cc2ccccc2[nH]c1=O)c1cccc(C)c1,-0.5,i,16.9
O=C(COc1ccc(Cl)cc1)Nc1ncccn1,2.0,i,74.1*
COc1ccc(C(CC(=O)O)C(=O)O)cc1OC (centres undefined),-3.6,i,-5.3
O=C(CSc1nc2ccc(NC(=O)c3ccccc3)cc2s1)Nc1cccc([N+](=O)[O-])c1,5.6,i,59.5*
COc1ccc(OC)c2c(=S)c3ccccc3[nH]c12,x,i,27.2

# Compound activity (PubChem BioAssay)
